Test results as given in PubChem BioAssay (NCI).
About 83,000 compounds went through this panel and 20% of them were active in at least one assay; those are over-represented in the sample as a whole.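 Treatment: one concentration, 48 hours, 96-well format. Scoring: percent growth, with anything below 10 considered active.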 Calls of active or inactive are those of the source.

tested on: HS 578T breast; assay: NCI-60 one-dose screen, 48 h (100 = growth as untreated, 0 = no growth, -100 = all killed); conditions: 10 µM unless noted
Protocol: Growth inhibition of the HS 578T human tumor cell line is measured as a screen for anti-cancer activity. Cells are grown in 96 well plates and exposed to the test compound for 48 hours. Compounds are tested at a single concentration, which is 10^-5 M for most compounds. The reported endpoint is percent growth (GI% or GIPRCNT), where numbers from 0 - 100% represent growth inhibition, and numbers from -100% - 0 represent cell death. For example, a value of 40 represents 60% growth inhibition. A value of 0 means no net growth occurred over the course of the experiment. A value of -40 indicates 40% of cells at the beginning of the experiment died by the end of the experiment. A value of -100 means all cells are dead at the end of the experiment.
NCI-60 Human Tumor Cell Lines Screen was performed using the standard one-dose NCI protocol, which is described in more detail at https://dtp.cancer.gov/discovery_development/nci-60/default.htm.
Compounds with GIPRCNT values below 10 were considered active. Activity score was based on GIPRCNT using the following formula: […]
Score is 0 for GIPRCNT values of 100 or above, 50 for GIPRCNT values of 0, and 100 for GIPRCNT values of -100.

**Q.** With COc1ccccc1/C=C(/C(=O)c1ccccc1)c1ccccc1 as the molecule, how does the growth read?
**A.** 100% (inactive)

**Q.** How did the growth turn out when CCOC(=O)c1nc(Nc2cc(C)[nH]n2)c2ccccc2n1 was run?
**A.** 71.4% (inactive)

**Q.** For O=c1c2cccc3c(Nc4ccccn4)ccc(c32)c2nc3ccccc3n12, which growth is on record?
**A.** 111% (inactive)

**Q.** Which growth does the source give for C#Cc1nc(Nc2cc(C)[nH]n2)c2ccccc2n1 here?
**A.** -1.95% (active)

**Q.** Which growth does the source give for C[C@]12C[C@@H](c3ccoc3)OC(=O)[C@@H]1CC[C@]1(C)[C@@H]2CC[C@@H](O)[C@]1(C)O here?
**A.** 81.1% (inactive)

**Q.** With O=C1c2cc3c(cc2-c2c1c1cc(Cl)c(Cl)cc1c(=O)n2C[C@H](O)CO)OCO3 as the molecule, how does the growth read?
**A.** 33% (inactive)

**Q.** COc1cc(C2C(C(=O)c3cccs3)=C(O)C(=O)N2CCN2CCOCC2)cc(OC)c1OC (stereo not given) was tested. Which growth did it give?
**A.** 112% (inactive)

**Q.** Brc1cccc(-c2cc(-c3ccc4c(c3)OCCO4)[nH]n2)c1 was tested. Which growth did it give?
**A.** 30% [25 µM] (inactive)

**Q.** How did the growth turn out when COc1cc(C2CC(=O)c3c(C)nn(-c4nc5ccccc5[nH]4)c3C2)cc(OC)c1OC (stereo not given) was run?
**A.** 43.1% (inactive)

**Q.** Which growth does the source give for CN(C)c1ccc(C2Nc3ccccc3-n3cccc32)cc1 (stereo not given) here?
**A.** 95.5% (inactive)

**Q.** Which growth does the source give for O=C1CC(c2nc3ccccc3[nH]2)CN1C1CCCCC1 (stereo not given) here?
**A.** 102% (inactive)

**Q.** With C/C(=C(/c1ccc(O)cc1)c1ccc(OCCN2CCCC2)cc1)c1ccccc1 as the molecule, how does the growth read?
**A.** 66.8% (inactive)

**Q.** Which growth does the source give for CC#Cc1nc2ccccc2c(=O)[nH]1 here?
**A.** 58.7% (inactive)

**Q.** For CN(C)c1ccc(/C=C\C2=[N+](C)c3ccccc3C2(C)C)cc1, which growth is on record?
**A.** 9.83% (active)

**Q.** With CSc1nc(NCCO)c(C#N)c(-c2cccc(N)c2)n1 as the molecule, how does the growth read?
**A.** 96.5% (inactive)

**Q.** How did the growth turn out when COC1C/C(=N\O)C2OC(c3ccccc3)OCC2O1 (stereo not given) was run?
**A.** 106% (inactive)

**Q.** Which growth does the source give for NS(=O)(=O)c1ccc(-n2ncc3c(=O)[nH]c(CN4CCN(c5cc6c(cc5F)c(=O)c(C(=O)O)cn6C5CC5)CC4)nc32)cc1 here?
**A.** 97.8% (inactive)

**Q.** With Cc1[nH]n(-c2ccccc2)c2nc3nncc3c(-c3ccc(Cl)cc3)c12 as the molecule, how does the growth read?
**A.** 110% (inactive)

**Q.** For NC1=CC(=O)C(=O)c2ccccc21, which growth is on record?
**A.** 99.5% (inactive)

**Q.** For COc1ccc(-c2c3c(nc4n[nH]c(-c5ccc(Cl)cc5)c24)-c2ccccc2C(=O)C3=O)cc1, which growth is on record?
**A.** 7.1% (active)

**Q.** For CN(C)c1ccc(/C=C(\C#N)c2nc3ccccc3s2)cc1, which growth is on record?
**A.** 104% (inactive)

**Q.** Which growth does the source give for CC#CC#Cc1cccc(=O)o1 here?
**A.** 70.9% (inactive)

**Q.** For CCn1cc2c(cc1=O)-c1nc3ccccc3c3ccnc(c13)C2=O, which growth is on record?
**A.** 94.4% (inactive)

**Q.** With CC[C@H](Nc1cc(C)nc(N)n1)c1nc2cccc(NCc3ccc(C(=O)NO)cc3)c2c(=O)n1-c1ccccc1 as the molecule, how does the growth read?
**A.** 32.1% (inactive)

**Q.** With COc1ccc(-c2cc(-c3cccnc3)nc3sc4c(=O)n(-c5ccc(C)cc5)nnc4c23)cc1OC as the molecule, how does the growth read?
**A.** 93.9% (inactive)

**Q.** O=C1c2cccnc2C(=O)c2c1c(C(=O)OCCN1CCOCC1)c1ccccn21 was tested. Which growth did it give?
**A.** 30.3% (inactive)

**Q.** Which growth does the source give for Cc1nc2nc(N)nc(N)c2nc1C here?
**A.** 99.6% (inactive)

**Q.** Cn1cc(-c2csc(-c3cn(C)c4ncccc34)n2)c2ccccc21 was tested. Which growth did it give?
**A.** 46% (inactive)

**Q.** O=C(Nc1nc(-c2ccccc2)cc(-c2ccc(Cl)cc2)n1)c1ccncc1 was tested. Which growth did it give?
**A.** 100% (inactive)

**Q.** For C=C1CC2(OC1=O)C(=O)N(CCCCCCCCCCCCN1C(=O)C3(CC(=C)C(=O)O3)c3ccccc31)c1ccccc12 (stereo not given), which growth is on record?
**A.** 91.1% (inactive)

**Q.** With Cc1ccc(N)cc1F as the molecule, how does the growth read?
**A.** 86.4% (inactive)

**Q.** O=C(/C=C/c1ccc(B(O)O)cc1)/C=C/c1ccc(B(O)O)cc1 was tested. Which growth did it give?
**A.** 4.54% (active)

**Q.** How did the growth turn out when Cc1noc(C)c1-c1cc(O)cc(C(O)c2ccccc2)c1 (stereo not given) was run?
**A.** 33.7% (inactive)

**Q.** For COc1ccc(-c2cn3c(-c4ccc(OC)cc4)cnc3c(Oc3ccc4c(C)cc(=O)oc4c3)n2)cc1, which growth is on record?
**A.** 57.6% (inactive)

**Q.** How did the growth turn out when O=C1NC(=O)C(CC(=O)n2c(-c3ccccc3)nc3ccccc32)C(=O)N1 was run?
**A.** 102% (inactive)

**Q.** Which growth does the source give for CC(=O)O[C@H]1CC[C@]2(C)[C@H]3CC[C@@H]4[C@H]5[C@H](C(C)C)CC[C@]5(C(=O)OCC(CO)(CO)N=C(N)N)CC[C@@]4(C)[C@]3(C)CC[C@H]2C1(C)C here?
**A.** 93.7% (inactive)

**Q.** How did the growth turn out when O=C(/C=C\c1cccc([N+](=O)[O-])c1)c1ccccc1 was run?
**A.** 86.5% (inactive)

**Q.** How did the growth turn out when Nc1nc2c(c3ncccc13)C(c1cccc(Br)c1)Cc1ncccc1-2 (stereo not given) was run?
**A.** 37.2% (inactive)

**Q.** COc1cccc2c1C(=O)c1c(O)c3c(c(O)c1C2=O)C[C@@](O)(/C(C)=N/NC(=O)c1ccc(Cl)cc1)C[C@@H]3OC1CC(N)C(O)C(C)O1 (stereo not given in full) was tested. Which growth did it give?
**A.** -28.4% (active)

**Q.** For CCCCCC(=O)Oc1ccc(/C(=C(\C)c2ccccc2)c2ccc(OCCN(CC)CC)cc2)cc1, which growth is on record?
**A.** 35.6% (inactive)
